Among all 200,000 compounds or so, about 670 (0.34%) were called active. Rule as the data show it: active = activation above about 22%; inactive = the rest. This excerpt belongs to a sample that is enriched for actives.
target: Peroxisome proliferator-activated receptor gamma (Homo sapiens) (UniProt P37231); assay: agonists of PPARg-SRC-2 recruitment, primary screen, biochemical, HTS (AID 1032); conditions: PPARgamma LBD-SRC-2 recruitment, at 8 µM, stronger effect = higher value;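 also: 0% = vehicle and 100% = reference agonist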
Sequence (P37231 whole entry, looked up, the tested form may be a part): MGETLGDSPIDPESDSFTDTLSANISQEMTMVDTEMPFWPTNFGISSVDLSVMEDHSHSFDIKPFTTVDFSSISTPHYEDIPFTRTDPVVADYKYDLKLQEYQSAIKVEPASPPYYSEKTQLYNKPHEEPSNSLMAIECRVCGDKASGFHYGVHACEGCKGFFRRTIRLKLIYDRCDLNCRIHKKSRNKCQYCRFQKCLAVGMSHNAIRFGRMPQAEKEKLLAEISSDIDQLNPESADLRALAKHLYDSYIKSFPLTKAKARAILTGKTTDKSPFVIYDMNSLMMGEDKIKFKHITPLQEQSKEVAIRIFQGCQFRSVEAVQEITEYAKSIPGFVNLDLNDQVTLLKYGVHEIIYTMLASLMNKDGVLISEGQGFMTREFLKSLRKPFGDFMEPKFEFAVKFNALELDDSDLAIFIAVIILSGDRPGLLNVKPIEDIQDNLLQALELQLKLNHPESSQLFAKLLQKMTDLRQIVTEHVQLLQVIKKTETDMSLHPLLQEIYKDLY

| Structure (SMILES) | activation |
| --- | --- |
| CCCOc1ccc(C2C(C(=O)c3ccc(C)o3)=C(O)C(=O)N2CCCn2ccnc2)cc1 (configuration not stated) | 22.1% (active) |
| Cc1nc2ccccc2cc1OCc1ccc(F)cc1 | 4.89% (inactive) |
| CCOC(=O)N1CCN(c2cc(C)c([N+](=O)[O-])cc2F)CC1 | -3.32% (inactive) |
| Cc1cccc(-c2ncc(CN3CCC(CO)(CCCc4ccccc4)CC3)cn2)c1 | 5% (inactive) |
| O=C(NCc1nnc(SCC(=O)N2CCC(Cc3ccccc3)CC2)o1)c1ccco1 | 0.71% (inactive) |
| O=C(Nn1cnnc1)c1ccc([N+](=O)[O-])cc1 | 8.86% (inactive) |
| COc1ccc(OCc2n[nH]c(=S)n2N)cc1 | 4.69% (inactive) |
| Cc1ccccc1-c1n[nH]c(=S)n1/N=C/c1ccc(-c2ccccc2Br)o1 | 40.9% (active) |
| COc1ccc(N(CC(=O)NC2CCCC2)C(=O)CS(=O)CC(=O)Nc2ccc3c(c2)OCO3)cc1 (configuration not stated) | -7.54% (inactive) |
| Cc1c(CN2CCC(CO)(CCOc3ccccc3)CC2)[nH]c2ccc(Cl)cc12 | 3.77% (inactive) |
| O=C(C1CCCO1)N1CCN(C(=S)Nc2cccc(Cl)c2)CC1 (configuration not stated) | -4.23% (inactive) |
| O=C(CSc1ccsc1[N+](=O)[O-])N1CCCCC1 | 22% (active) |
| Cc1cc(C)c2nc(N3CCCC3)c(C#N)cc2c1 | 1.23% (inactive) |
| O=C(Nc1ccc2cn[nH]c2c1)c1ccc(S(=O)(=O)N2CCOCC2)cc1 | 3.19% (inactive) |
| COc1ccc(CC(=O)N2N=C(C)CC2(O)C(F)(F)F)cc1 (configuration not stated) | 4.95% (inactive) |
| COCCN(C(=O)CCC(=O)Nc1nccs1)C(C(=O)NC(C)(C)C)c1ccc(Cl)cc1 (configuration not stated) | 5.4% (inactive) |
| O=C1OC(/C=C/c2ccccc2)=NC/1=C/c1ccco1 | 8.63% (inactive) |
| COc1cc2c(cc1O)C(SC)=NC(C)(C)C2 | 1.5% (inactive) |
| CN(C)CCOc1ccc(Cl)cc1C(C)(C)C | 3.96% (inactive) |
| CC1CCN(C(=S)NC2CC3CCC2C3)CC1 (configuration not stated) | -1.7% (inactive) |
| CS(=O)(=O)N1CCc2cc(C(=O)Nc3ccccc3)ccc21 | -4.48% (inactive) |
| Cc1ccccc1Cn1nc(C)c(NC(=O)C(F)(F)F)c1C | -0.15% (inactive) |
| Cc1cccc(OCc2ccc(C(=O)Nc3ccc(F)cc3)cc2)c1 | -0.72% (inactive) |

| Structure (SMILES) | activation |
| --- | --- |
| O=C(c1nnc(-c2ccc(Cl)cc2)o1)C1CCCC1 | 5.05% (inactive) |
| O=C(Cc1ccc(Br)cc1)N1CCN(c2ccccn2)CC1 | 4.3% (inactive) |
| CCOC(=O)/C=c1\s/c(=C\c2ccc(C#N)cc2)c(=O)n1CC(=O)Nc1cccc(C)c1C | 2.46% (inactive) |
| Cn1c(=O)cc(SCC(=O)N2CCN(C(=O)c3ccco3)CC2)c2ccccc21 | 40.5% (active) |
| O=C(OCC1O[C@@H](OC(=O)c2cc(O)c(O)c(O)c2)[C@@H](OC(=O)c2cc(O)c(O)c(O)c2)[C@@H](OC(=O)c2cc(O)c(O)c(O)c2)[C@@H]1OC(=O)c1cc(O)c(O)c(O)c1)c1cc(O)c(O)c(O)c1 (some centres not stated) | 27.6% (active) |
| COC(=O)c1[nH]c2ccccc2c1NC(=O)CN1CCCc2ccccc21 | -0.25% (inactive) |
| Cc1nccn1CCC1CCCCN1C(=O)CCc1nnc(-c2ccsc2)o1 (configuration not stated) | -4.68% (inactive) |
| COC(C(=O)Nc1ccc(S(=O)(=O)Nc2ccc(C)c(C)c2)cc1)c1ccccc1 (configuration not stated) | -10.9% (inactive) |
| N#Cc1ccc(-c2ccc(F)cc2)nc1Sc1ccccc1 | 3.38% (inactive) |
| O=C(Nc1ccc(N2CCN(C(=O)C3CC3)CC2)cc1)c1cccs1 | 4.68% (inactive) |
| Cc1cccc2cc(CN(Cc3cccs3)C(c3nnnn3C3CCCC3)C(C)C)c(=O)[nH]c12 (configuration not stated) | 2.09% (inactive) |
| CC(=O)N/N=C(\C)c1ccc(Br)cc1Br | -4.44% (inactive) |
| COCCNC(=O)c1ccc(N2CCC3(CC2)OCCO3)c([N+](=O)[O-])c1 | -6.47% (inactive) |
| COc1cc(OC)nc(N/N=C(\c2ccccc2)c2ccncc2)n1 | -0.95% (inactive) |
| CCCC/S(C)=N/S(=O)(=O)c1ccc(C)cc1 (configuration not stated) | 4.28% (inactive) |
| CSc1nc(N)c(C#N)c(-c2ccccc2Cl)c1C#N | -6.37% (inactive) |
| CSc1c(SCc2ccccc2)cnn(Cc2ccccc2)c1=O | 28% (active) |
| c1ccc2sc(NN=C3CCCC3)nc2c1 | -0.8% (inactive) |
| COc1ccc2c(Cl)c(-c3nnco3)sc2c1 | 22.3% (active) |
| Cc1ccc(S(=O)(=O)c2ccc(Cl)cc2)cc1S(=O)(=O)NC(C(=O)O)C(C)C (configuration not stated) | -4.99% (inactive) |
| COc1ccc(NC(=O)CN(C)CC(=O)Nc2cccc(C(F)(F)F)c2)cc1 | -2.86% (inactive) |
| CN(C)S(=O)(=O)c1cccc(NC(=S)NCc2ccc3c(c2)OCO3)c1 | 4.42% (inactive) |
| CN(C)c1ccc(N/C=C/C(=O)C(F)(F)F)cc1 | 39.6% (active) |

| Structure (SMILES) | activation |
| --- | --- |
| CCOC(=O)N1CCC(NC(=O)COc2cc(=O)n(C)c3ccccc23)CC1 | -4.54% (inactive) |
| O=C1CN(C(=O)CN2C(=O)NC3(CCCCC3)C2=O)c2ccccc2N1 | -3.02% (inactive) |
| CCOC(=O)N/N=C/c1cccnc1 | 3.1% (inactive) |
| COc1ccc(O[C@H]2C=C[C@@H](c3ccccc3)O[C@@H]2CO/N=C/C[C@@H]2C=C[C@H](OC(C)=O)[C@@H](COC(C)=O)O2)cc1 | 1.19% (inactive) |
| C#CCOCCOCCOCCNc1nc(N2CCN(C(=O)C(Cc3ccc(O)cc3)n3cc(C(N)CC(C)C)nn3)CC2)nc(N2CCN(C(=O)C(Cc3ccc(O)cc3)n3cc(C(N)C(C)CC)nn3)CC2)n1 (configuration not stated) | -8.91% (inactive) |
| CCc1ccc(NC(=O)C(C)OC(=O)/C=C/c2cccc([N+](=O)[O-])c2)cc1 (configuration not stated) | 2.51% (inactive) |
| NC(=O)COc1ccc(C23CC4CC(CC(C4)C2)C3)cc1 | 13.6% (inactive) |
| COc1cc(SC#N)ccc1N=Cc1c(C)[nH]n(-c2ccc(C)cc2)c1=O | 27.6% (active) |
| Cn1c(=O)cc(SCC(=O)N2CCCC2)c2cc(Cl)ccc21 | 61.1% (active) |
| COC(=O)CSc1nccc(-c2cccs2)n1 | 0.01% (inactive) |
| CCC(CC)C(=O)Nc1ccc(S(=O)(=O)Nc2nccs2)cc1 | -6.57% (inactive) |
| Cc1ccc(NC(=O)c2ccc(Oc3ncccn3)cc2)cc1 | 3.49% (inactive) |
| CCCOc1ccc(N/C=C/C(=O)C(C)(C)C)cc1 | -1.64% (inactive) |
| COc1cccc2c1OCC(CN1CCN(C3CCCCC3)C(CCO)C1)=C2 (configuration not stated) | 1.05% (inactive) |
| COc1ccc(-c2nnco2)cc1OC | -1.39% (inactive) |
| COc1cc2c(cc1OC)CC1(CCCCC1)N=C2 | 0.25% (inactive) |
| O=C(CSc1ncnc2c1nnn2Cc1ccc(F)cc1)NC1CCCC1 | 11.8% (inactive) |
| CNC(=O)c1ccsc1NC(=O)c1ccc(S(=O)(=O)N2CCOCC2)cc1 | 14.3% (inactive) |
| CC(C)CNC(=O)COC(=O)c1ccccc1OCC(=O)Nc1ccc(Br)cc1 | 23.8% (active) |
| Cn1c(-c2sccc2OCc2cccc(C(F)(F)F)c2)n[nH]c1=S | 3.72% (inactive) |
| N#Cc1ccc(-c2ccc(Cl)cc2)nc1Oc1ccc(F)cc1 | 322% (active) |
| CC(=O)NC1C(OCc2ccccc2)OC(COC(C)=O)C(OC(C)=O)C1OC(C)=O (configuration not stated) | 4.63% (inactive) |
| COc1cccc(NC(=O)C(Sc2nc3ccccc3c(=O)n2CC(C)C)c2ccccc2)c1 (configuration not stated) | 1.13% (inactive) |

| Structure (SMILES) | activation |
| --- | --- |
| COc1ccc(C(=O)NCc2nnc(SCCOc3ccccc3)n2C)cc1 | 0.32% (inactive) |
| CCn1cc(CNC(=O)c2cc([N+](=O)[O-])c(C)c([N+](=O)[O-])c2)cn1 | -6.4% (inactive) |
| CCOC(=O)C1CCN(C(=O)Cn2cc(C#N)c3ccccc32)CC1 | 3.64% (inactive) |
| O=C(CNC(=O)COc1ccccc1)NCCc1ccccn1 | -3% (inactive) |
| Cc1cccn2c(CN(C)C3CCCc4ccccc43)c(C(=O)N3CCOCC3)nc12 (configuration not stated) | -1.89% (inactive) |
| CN1CCN(CCC(=O)N/N=C/C=C2\N(C)c3ccccc3C2(C)C)CC1 | 10% (inactive) |
| N#Cc1c(-c2ccc(F)cc2)cc(C2CC2)nc1SCC(=O)c1cccs1 | 1.68% (inactive) |
| O=C(Oc1ccccc1)Oc1ccc2c(c1)oc(=O)c1ccccc12 | 48.7% (active) |
| COc1cccc(-n2c(=O)c3c(C)c(C(=O)N(C)C)sc3n(CC(=O)NCCc3ccc(OC)c(OC)c3)c2=O)c1 | 9.15% (inactive) |
| O=C(O)Cc1sc(-c2ccccc2)nc1-c1cccs1 | 34.7% (active) |
| CC(=O)c1ccc(-n2nnnc2SCC(=O)N2CCN(C(=O)c3ccco3)CC2)cc1 | -5.53% (inactive) |
| C=CCNC(=O)CSc1nc2sc(C)c(C)c2c(=O)[nH]1 | 6.77% (inactive) |
| CCOC(=O)N1CCC(=NNC(N)=O)CC1 | 3.39% (inactive) |
| O=C(/C=C/Nc1ccccc1OC(F)(F)F)C(F)(F)F | 1.89% (inactive) |
| CC(C)CN1CCNC(=O)C1CC(=O)N(C)CC1CCOCC1 (configuration not stated) | -4.08% (inactive) |
| Cc1c(-c2ccccc2)nc(N)c(C#N)c1-c1cccs1 | 6.63% (inactive) |
| O=C(CSCc1ccc(Cl)cc1)N1CCCCC1 | 7.59% (inactive) |
| Oc1cccc2ccc(/C=C/c3ccc(Br)s3)nc12 | -1.88% (inactive) |
| CC(C)NC(=O)CSc1ccccc1C(=O)NCc1ccc2c(c1)OCO2 | -4.93% (inactive) |
| CCN(CCCNC(=O)CSc1cc(=O)n(C)c2cc(Cl)ccc12)Cc1ccccc1 | 26.1% (active) |
| COc1ccc(CC(NC(C)=O)C(=O)NC2CCN(C(=O)c3ccc(OC)c(OC)c3)CC2)cc1OC (configuration not stated) | -1.68% (inactive) |
| Cc1cc(C(=O)CC#N)c(C)n1-c1c(C)n(C)n(-c2ccccc2)c1=O | 3.36% (inactive) |
| CCN(CC)CCCNC(=O)CCc1ccccc1 | 9.5% (inactive) |

Reference: PubChem BioAssay AID1032 (The Scripps Research Institute Molecular Screening Center, 2008)
